Many of the other results were omitted from the sample, so hits are more common in it than they were.
Lassa entry inh – Lassa virus entry inhibition; AID 540256; Lassa virus pseudotype entry inhibition, cell reporter; 300,000 tested, 1.2% active; Potency, µM (top dose mostly 37.9 µM), usual class: inhibitors; calls by dose curve; tested in HEK293 cells; note: nearly all actives have a fitted effect of over 50% in size
Cycloheximide cs – counter-screen hit for Shiga toxin inhibitors, cycloheximide; 300,000 tested, 12% active; max response, %; AID 2314; cell reporter, cycloheximide protein synthesis inhibition counterscreen; in the data active = max response mostly above about 13%, no sharp cut-off; inactive = mostly below about 14%; note: read at 38.3 µM for the half of the compounds with a filed dose
Shiga inhibitor – blocks Shiga toxin action in Vero cells; Vero cells, Shiga toxin protein synthesis inhibition reporter; inhibition, % at 38.7 µM; 290,000 tested, 9.2% active; AID 2315; in the data active = inhibition mostly above about 28%, no sharp cut-off; inactive = mostly below about 43%
AMA1 RON2 block – disrupts binding of P. falciparum AMA1 to RON2; AlphaScreen AMA1-biotinylated RON2 peptide binding; Potency, µM (highest dose often 58.2 µM), actives largely listed as inhibitors; 360,000 tested, 0.2% active; active = well fitted inhibition curve with a large enough effect; inconclusive = small, poorly fitted or top-dose-only effect; inactive = no such curve, though single readings can be large or run the other way; note: nearly all actives have a fitted effect of over 45% in size
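AMA1 (3D7) with his tag at 25 nM final met compounds first, then biotinylated RON2 peptide at 25 nM; detection used donor plus acceptor beads, 10 µg/mL apiece, read by AlphaScreen after 30 min at room temperature.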
MARV entry inh – Marburg virus entry inhibition | Marburg virus pseudotyped entry inhibition, cell reporter | Potency, µM (doses to about 37.8 µM), most hits filed as inhibitors | 300,000 tested, 1.8% active | AID 540276; calls by dose curve; tested in HEK293 cells
A number is an active result; - = inactive; ? = inconclusive; . = no result shown; [ ] = another dose, or the depositor's remark.

SMILES | Lassa entry inh | Cycloheximide cs | Shiga inhibitor | AMA1 RON2 block | MARV entry inh
O=C(NNC(=O)[C@@H]1CCCC[C@@H]1C(=O)O)c1cccs1 | - | 29 | 58 | - | -
Cc1ccc(NCc2nc3ccccc3n2C)c(C)c1 | ? | 23 | 45 | - | 2.5µM
Cc1cc(C)n(-c2nc(-c3cccc(Cl)c3)cs2)n1 | - | 22.6 | - | - | ?
NS(=O)(=O)c1nn2cc(-c3ccccc3)nc2s1 | . | 19 | 59 | . | .
COc1ccc2c(c1)nc(SCC(C)O)n2C (stereo not given) | - | 11.8 | - | - | -
CC(=O)c1cnc2nc(C(F)(F)F)nn2c1C | - | - | - | - | -
Cc1nc2cc(-c3ccsc3-n3c(C)ccc3C)[nH]n2c(=O)c1Cl | - | - | - | - | -
O=C(Cc1cccc2c(=O)cc(-c3ccccc3)oc12)OCCN1CCOCC1 | . | . | . | - | .
N#CC(=C1CCCC1)c1nc(-c2ccccc2)cs1 | - | 54.3 | 103.4 | - | -
CCOC(=O)c1ccc(N=C2S/C(=C\c3cc(C)n(-c4cccnc4)c3C)C(=O)N2C)cc1 | - | - | - | - | -
COc1ccccc1N1CCN(CCCCNS(=O)(=O)c2cccc3c(N(C)C)cccc23)CC1 | 14.6µM | . | . | . | 7.08µM
CCC(=O)Nc1ccc(N2CCCCC2)cc1 | - | 37.1 | - | - | -
CCc1cccc(C)c1NC(=O)COCc1cc(-c2ccc3c(c2)OCO3)on1 | - | . | . | . | .
CCS(=O)(=O)c1nc(S(=O)(=O)c2ccc(Cl)cc2)c(N2CCC(O)CC2)s1 | . | - | - | - | .
C1CCC(C2C3=C(NC4NCNN42)C2=C(CCCC2)CCC3)CC1 (stereo not given) | . | . | . | . | -
CCOC(=O)C1=CNS(=O)(=O)NC1c1ccc(C[C@H](NC(=O)CNC(=O)CCc2ccccc2)C(N)=O)cc1 (stereo not given in full) | . | . | . | - | .
COC(=O)c1ccc(Cl)cc1NC(=O)N(C)CCc1c(C)nn(C)c1C | - | . | . | . | .
Cc1nn(-c2ccccc2)c(N)c1Sc1ccc([N+](=O)[O-])cc1 | - | 20 | - | - | -
CC(=O)Oc1ccc(C(=O)Cc2ccccn2)c(O)c1 | - | - | - | - | -
COC(C/C=C/C(=O)COCc1ccccc1)OC | . | 18.5 | 42.5 | - | .
O=C(Nc1ccc2nn(-c3ccccc3)nc2c1)c1cccs1 | - | 34.8 | 72.6 | - | -
CC1CCCC(C)N1/N=C/c1ccc(C#N)cc1 (stereo not given) | - | 26 | - | ? | ?
CCN(CC)C(=O)C1=C(C)N(CCCN2CCCC2=O)C(=O)C(CC(=O)NC2CCCC2)C1 (stereo not given) | . | . | . | - | .
CCOC(=O)c1[nH]c2ccccc2c1NC(=S)Nc1ccccc1 | - | 23 | - | - | ?
COc1ccc(C(=O)N[C@H]2CCCCNC2=O)cc1OC1CCN(C(C)C)CC1 | . | - | - | - | .
SMILES | Lassa entry inh | Cycloheximide cs | Shiga inhibitor | AMA1 RON2 block | MARV entry inh
COc1ccc(CC(=O)NCC(=O)N/N=C/c2c[nH]c3ccccc23)cc1 | - | - | - | - | -
COc1ccc(/C=N/N=C(\N)c2nonc2N)cc1 | . | - | 44 | - | .
O=C(COC(=O)c1ccc([N+](=O)[O-])s1)c1ccc[nH]1 | - | . | . | - | -
Cc1ccc(C)c(Cn2c(=O)n(Cc3ccccc3)c(=O)c3c(C)c(C)sc32)c1 | - | . | . | . | -
COc1ccc(-c2noc(N3CCC(C(=O)Nc4cccc(OC)c4)CC3)n2)cc1 | . | 11.5 | 24.6 | - | .
O=C1/C(=C/c2cccs2)Cc2ccccc21 | - | 36 | 157 | -[11.6 µM] | -
C=C1CC2C(CCC3(C)C2CCC3(O)C(C)=O)C2(C)CCC(=O)C=C12 (stereo not given) | 5.6µM | - | - | - | ?
COc1ccc(/C=N/Nc2nc3ccccc3[nH]2)cc1OC | - | 32 | 73 | -[11.6 µM] | ?
O=C(NC1CCCCC1)C(c1ccccc1)N(Cc1ccc2c(c1)OCO2)C(=O)c1cnsn1 (stereo not given) | ? | - | - | - | 11µM
Cc1ccc(S(=O)(=O)N2[C@@H](c3cccc(Cl)c3)C(C(=O)O)=CC[C@H]2c2ccc(C(C)C)cc2)cc1 | . | . | . | - | .
Cc1ccc(N2CN=C3SCC(=O)N3C2)cc1C | . | 22 | - | - | .
COc1cc(C(=O)Nc2ccc3c(c2)OCCO3)c(-n2cnnn2)cc1OC | - | - | - | - | -
O=C(O)c1ccc(-n2cccn2)c([N+](=O)[O-])c1 | ? | - | - | - | ?
O=C(Nc1ccccc1C(=O)N/N=C/c1ccc(O)cc1)c1ccccc1 | . | 28.5 | - | - | .
CCN(CC(=O)Nc1ccc2c(c1)OCCO2)CC(=O)Nc1ccc(C)c([N+](=O)[O-])c1 | - | . | . | - | ?
Cc1ccccc1-c1nc(-c2ccc(NC(=O)c3ccc(Br)o3)cc2)no1 | - | 27 | 57 | - | -
CC(=O)c1ccc(NC(=S)NCCc2ccc(S(N)(=O)=O)cc2)cc1 | ? | 32.0 | 98.6 | - | -
Cc1ccc(O)c(C2=NNC(c3ccc(Cl)cc3)C2)c1 (stereo not given) | . | 59 | 70 | - | .
COC(=O)c1nc(-c2ccc3c(n2)C(=O)C(N)=C(OC)C3=O)c(N)c(-c2ccc(OC)c(OC)c2O)c1C | ? | - | - | - | ?
Cc1ccc(S(=O)(=O)NNC(=O)c2csnn2)cc1 | - | - | - | - | -
Cc1ccccc1-n1nnnc1SCc1csc(-c2ccccc2)n1 | 13µM | - | - | - | ?
Cc1ccc(CC(=O)OC(C)C(=O)NC2CCCCC2C)cc1C (stereo not given) | . | . | . | - | .
Cc1ccc(OCCNC(=O)c2ccccc2O)cc1 | - | 12 | - | - | -
CCOC(=O)c1sc(=NC(=O)c2ccc(C)cc2)n(C)c1C | - | 52 | 71 | - | ?
COc1cc(/C=N/NC(=O)c2cccc(NC(=O)c3ccccc3Cl)c2)ccc1O | - | - | - | - | -
SMILES | Lassa entry inh | Cycloheximide cs | Shiga inhibitor | AMA1 RON2 block | MARV entry inh
O=c1[nH]c2ccccc2nc1/C=C/c1ccc(O)cc1 | ? | 42 | 70 | - | ?
CC(C)c1cc(C(=O)Nc2cccnc2)no1 | ? | 37.3 | 47.7 | - | ?
CCOc1ccccc1NC(=O)Cn1c(=O)n(Cc2ccccc2)c(=O)c2c(C)c(C)sc21 | - | . | . | . | -
CC(=O)c1cccc(NC(=O)c2ccc(-n3c(C)nnc3C)cc2)c1 | - | . | . | . | .
COc1cc(SC)ccc1C(=O)Nc1ccc2c(c1)OCCO2 | 12µM | 34 | - | - | ?
CSc1nsc(NC(=O)OCc2ccc(Cl)cc2)n1 | . | - | - | - | .
COc1cc(CNc2ccc3[nH]c(=O)[nH]c3c2)ccc1OCc1ccccc1C | - | - | - | - | -
Cc1ccc(-c2cccc(NC(=O)C3C(C(=O)O)[C@@H]4C=C[C@H]3C4)c2)o1 (stereo not given in full) | - | - | 33 | - | -
COc1ccc(-c2nc3c4ccccc4ccn3c2CN2CCOCC2)cc1OC | . | 32 | 74 | - | .
O=C(O)c1ccc2nc(-c3ccccc3)sc2c1 | 2.2µM | - | - | - | 1.5µM
CC(=O)N1N=C(c2ccc(Cl)cc2)CC1c1ccc([N+](=O)[O-])cc1 (stereo not given) | - | - | - | - | -
Cc1ccc(C(=O)Nc2scc(-c3ccccc3)c2C(=O)O)cc1 | ? | . | . | - | ?
C=CCn1cccc(C(=O)Nc2ccc(OC)c(OC)c2)c1=O | - | - | - | - | -
NS(=O)(=O)c1ccc(NC(=O)Nc2cccc(Cl)c2)cc1 | ? | 19.3 | - | - | -
C#CCSc1nnnn1-c1cccc(Cl)c1 | ? | - | - | - | 3.16µM
COc1ccc(C2=NN(C(=O)c3ccc(Cl)c([N+](=O)[O-])c3)C(c3ccccc3)C2)cc1 (stereo not given) | ? | - | - | - | ?
COC(=O)c1ccc2nc(-c3ccc(OC)c(OC)c3)c(Cc3cccc(F)c3)n2c1 | . | . | . | - | .

Assay outcomes from PubChem.
